# Experimental data published in PubChem BioAssay AID488841 (Sanford-Burnham Center for Chemical Genomics, 2010).
# Screen size: about 1,400 compounds; about 380 (27%) were called active.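 How the source made its calls: active means mean inhibition above 50% across duplicate retests at 10 µM; inactive means the rest.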 Some of the results follow.
# Assay: inhibition of NALP1/ASC/caspase-1 reporter signal in yeast, confirmation, NALP1 inhibitor project, S. cerevisiae, luminescence, single concentration (AID 488841);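 further: plate controls were DMSO in galactose medium for no effect and cells in plain SD medium for full effect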
# Settings: S. cerevisiae NALP1/ASC/Caspase-1 reporter, beta-gal luminescence; at 10 µM; hits give high values
row,SMILES,inhibition
1,COn1c2c(c3c4nonc4ccc31)CCCC2,30.4% (inactive)
2,CCSc1nnc(NC(=O)c2ccccc2)s1,83.2% (active)
3,O=C(Cn1cccc(C(F)(F)F)c1=O)c1ccc(Cl)cc1,22% (inactive)
4,O=C1/C(=C/c2cccnc2)SC(=S)N1C1CCS(=O)(=O)C1 (stereo not given),44.6% (inactive)
5,Cc1ccc(S(=O)(=O)N(C(=O)c2ccncc2)c2ccc(OC(=O)c3ccncc3)c3ccccc23)cc1,28.8% (inactive)
6,O=C(CCl)Nc1cc(-c2ccccc2)nn1-c1ccccc1,68.9% (active)
7,CC[n+]1c(/C=C2\Sc3ccccc3N2C)ccc2cccc(C)c21,96.8% (active)
8,S=C(NC1CCCCC1)NN(c1ccccc1)c1ccccc1,21.3% (inactive)
9,Nc1c(C(=O)NCc2ccc3c(c2)OCO3)nnn1-c1ccc(OC(F)(F)F)cc1,31.3% (inactive)
10,CC1CCCC(C)N1C(=O)CN1CCN(c2nc(-c3ccc(F)cc3)cs2)CC1 (stereo not given),19.6% (inactive)
11,COc1ccc(CCN(C)C2CC(=O)N(c3ccccc3)C2=O)cc1OC (stereo not given),45% (inactive)
12,COc1ccc(C(=O)C2CCCN(C(=O)Cn3nc(C)cc3C)C2)cc1F (stereo not given),36.5% (inactive)
13,Cc1c(NC(=O)c2cc3c(s2)-c2ccccc2OC3)cccc1[N+](=O)[O-],34.7% (inactive)
14,CCOc1ccccc1C(=O)OCC(=O)Nc1ccc(N2CCCCC2)cc1,36.1% (inactive)
15,Cn1c(SCC(=O)NC(c2ccccc2)c2ccccc2)nnc1-c1cccs1,34% (inactive)
16,COc1cc(C=O)ccc1Oc1nnnn1-c1ccccc1,35% (inactive)
17,C1=CC2CC1CC2CN1CCN(Cc2ccccc2)CC1 (stereo not given),46.4% (inactive)
18,CC1CCN(CCOc2ccc(OCc3ccccc3)cc2)CC1,48.1% (inactive)
19,Cc1sc(NC(=O)c2cc3ccccc3oc2=O)c(C(=O)OC(C)C)c1-c1ccccc1,28.5% (inactive)
20,COc1ccc2c(c1)CC/C(=C/c1ccco1)C2=O,71.4% (active)
21,Oc1oc(-c2ccccc2)nc1C=Nc1cccc2ccccc12,40.1% (inactive)
22,Cn1c2ccccc2c(=O)c2c(=O)n(C3CCCCCC3)c(C3CCCCC3)nc21,41% (inactive)
23,Cc1cc(C)n(C(C[N+](=O)[O-])c2ccc(Cl)cc2)n1 (stereo not given),92% (active)
24,COC(=O)c1ccc(NC(=O)CN2C(=O)CNC2=O)cc1,32.5% (inactive)

row,SMILES,inhibition
1,CC1CCC2C(=O)N(c3ccc(C(=O)Oc4cccc5cccnc45)cc3)C(=O)C2C1 (stereo not given),31.1% (inactive)
2,COc1ccc(C(=O)Cn2c(C(=O)/C=C/c3ccccc3)nc3ccccc32)cc1,25.8% (inactive)
3,CSc1cc(N2CCOCC2)nc(-c2ccccc2Cl)n1,72% (active)
4,Cc1cc(C(C)(C)C)cc(S(=O)(=O)Nc2ccc(O)c(C(=O)O)c2)c1C,24.9% (inactive)
5,O=C(O)c1ccc2c(c1)N(Cc1cccc(F)c1)C(=O)CS2,19% (inactive)
6,COC(=O)c1ccccc1NC(=O)C1CCN(C(=O)c2cc(OC)cc(OC)c2)CC1,20.4% (inactive)
7,CCOc1ccc(N2C(=O)CC(N)C2=O)cc1 (stereo not given),64.3% (active)
8,CC1CCCN(CCOCCOc2ccc(Br)cc2Cl)C1 (stereo not given),42% (inactive)
9,C=CCNc1oc(COc2ccc(C)cc2)nc1C#N,47.8% (inactive)
10,COc1ccccc1OCCCCN1CCN(c2ccccc2OC)CC1,17.7% (inactive)
11,C#CCOc1c(Br)cc(/C=N/O)cc1OCC,-19.1% (inactive)
12,CCc1cccc2c(C(=O)COC(=O)c3ccc([N+](=O)[O-])s3)c[nH]c12,91.5% (active)
13,COc1ccc(/C=N/NC(=O)c2csc(-n3nc(C)cc3C(F)(F)F)n2)cc1,17.9% (inactive)
14,Cc1cc(C(C)(C)C)cc(C)c1S(=O)(=O)N1CC(=O)Nc2ccccc21,38.6% (inactive)
15,CCOC(=O)c1ccc(N2C(=O)CC(N3CCCC(C)C3)C2=O)cc1 (stereo not given),35.9% (inactive)
16,CCC(C)NCCOc1cccc(Br)c1 (stereo not given),26.1% (inactive)
17,CN(C)C(C)(C)C#CCC(c1ccccc1)c1ccccc1,61.6% (active)
18,COc1ccc(Cc2ccc(OC)c(N)c2)cc1N,36.5% (inactive)
19,O=C(Cc1ccc(-n2c(=O)[nH]c3ccccc3c2=O)cc1)N1CCN(c2ccccc2)CC1,18.6% (inactive)
20,CS(=O)(=O)N(Cc1ccccc1)c1ccc(C(=O)Nc2cccnc2)cc1,19.7% (inactive)
21,Cc1[nH]c2ccccc2c1C(=O)CSc1nc2ncc(Cl)cc2[nH]1,25.4% (inactive)
22,CCOc1cccc(N2C(=O)CC(N3CCN(c4ccc(S(=O)(=O)CC)cc4)CC3)C2=O)c1 (stereo not given),30.9% (inactive)
23,Cc1ccccc1Cn1c(=N)n(CC(=O)c2ccc([N+](=O)[O-])cc2)c2ccccc21,49.5% (inactive)
24,COc1cc2c(cc1NC(=S)Nc1ccccc1C)oc1ccccc12,26.9% (inactive)

row,SMILES,inhibition
1,N=c1ccn(Cc2ccc(Cl)cc2Cl)cc1,35.2% (inactive)
2,COc1ccccc1N1CCN(C(=O)CSc2ncnc3scc(-c4ccccc4)c23)CC1,47.8% (inactive)
3,Cc1ccc2nc(Cl)c(C3CC(c4cccs4)=NN3C(=O)CCCC(=O)O)cc2c1 (stereo not given),33.7% (inactive)
4,Cc1nc2cc(C(=O)NCc3ccc4c(c3)OCO4)ccc2n1-c1ccc(Br)cc1,43.1% (inactive)
5,O=C(N1CCN(c2ccccn2)CC1)C(Cl)(Cl)Cl,60.1% (active)
6,CC(C)(C)c1ccc(COn2c(=O)c(-c3ccco3)[n+]([O-])c3ccccc32)cc1,12.9% (inactive)
7,Cc1ccc(N2C(=O)c3ccc(C(=O)O)cc3C2=O)cc1C,28.4% (inactive)
8,CC(NCCC(c1ccccc1)c1ccccc1)c1ccccc1 (stereo not given),50.5% (active)
9,COC(=O)c1c(S(=O)(=O)NCc2ccccc2)sc(C(=O)O)c1C,22% (inactive)
10,Brc1cccc(OCCN2CCCCC2)c1,44.9% (inactive)
11,O=C(Nc1ccc(Cl)c(Cl)c1)Oc1ccc(NC(=O)c2ccco2)cc1,52.8% (active)
12,COc1ccccc1OCCN1CSC(=S)N(C)C1,47% (inactive)
13,N/C(Cc1ccc([N+](=O)[O-])cc1)=N\OC(=O)c1ccccc1Br,55.1% (active)
14,O=C(c1ccc(S(=O)(=O)c2ccccc2)cc1)N1CCCCCC1,32.5% (inactive)
15,CCOC(=O)c1nn(-c2ccc(C)cc2)cc1C(=O)c1ccccc1,46.5% (inactive)
16,CCCCCCC1CCC(C(=O)Nn2c(C)nc3ccccc3c2=O)CC1 (stereo not given),44.8% (inactive)
17,Cc1ccc(N2C(=N)/C(=C3/Nc4ccccc4S3)C(c3ccccc3)C2=O)cc1 (stereo not given),35.2% (inactive)
18,CCCCC(CC(O)COCCC)c1n[nH]c(=S)n1-c1ccccc1 (stereo not given),44.8% (inactive)
19,CC(C)NC(=O)CCCOc1ccc(Cl)cc1Cl,54.9% (active)
20,CCOC(=O)c1cc(-c2ccccc2)n(CC(=O)Nc2ccc(OC)c(OC)c2)c1C,25.8% (inactive)
21,CN(c1ccccc1)c1ccc(/C=C/[N+](=O)[O-])cc1,95% (active)
22,O=[N+]([O-])c1ccc(O)c2ncccc12,93.5% (active)
23,Cc1nc2ccc(NC(=O)c3cc([N+](=O)[O-])cc([N+](=O)[O-])c3Cl)cc2s1,40.5% (inactive)
24,COc1cccc(NC(=O)Cn2cnc3sc(C)c(S(=O)(=O)N4CCCCC4)c3c2=O)c1,20.9% (inactive)

row,SMILES,inhibition
1,N/C(Cc1ccccc1)=N\OC(=O)c1cccc2ccccc12,39.9% (inactive)
2,CCCCN(Cc1ccccc1)C(=O)C1CCN(Cc2sccc2C)CC1,40.8% (inactive)
3,CCCCCOc1ccc(Br)cc1/C(C)=N/NC1=NCCN1,51.2% (active)
4,Cc1ccc(Nc2nc(N)c([N+](=O)[O-])c(NCc3ccco3)n2)cc1C,60.3% (active)
5,CCSc1nnc(NC(=O)c2ccc(C)o2)s1,54.3% (active)
6,Cc1cccc(Oc2nc(CN3CCOCC3)nc3sc4c(c23)CCCC4)c1,51.5% (active)
7,Cc1ccc(/C=N/Nc2ccnc3cc(Cl)ccc23)c(C)c1,38.3% (inactive)
8,CC1CCCCN1C(=S)NCCc1ccccc1 (stereo not given),47.7% (inactive)
9,C/C(=N\NC(=O)Nc1ccccc1)c1ccccc1,47.1% (inactive)
10,COc1ccc(C(=O)c2c(C(F)(F)F)oc3c2C(=O)c2ccccc2C3=O)cc1,22.6% (inactive)
11,Cc1cccc(NC(=O)c2ccc(C3SCC(=O)N3CCc3ccccc3)cc2)c1C (stereo not given),48.8% (inactive)
12,CC1=CCC2C(=O)N(Cc3ccccc3)C(=O)C2C1 (stereo not given),24.9% (inactive)
13,CCc1cccc2c(C(=O)CSc3nncn3-c3ccc(OC)cc3)c[nH]c12,25.8% (inactive)
14,CNc1nc(SCc2ccc(C)cc2)nc2c1CCCC2,98.8% (active)
15,COc1ccccc1OCC(=O)N/N=C/C=C/c1ccc([N+](=O)[O-])o1,32.6% (inactive)
16,COC(=O)c1cc(=O)n(-c2c(Cl)cc(C(F)(F)F)cc2Cl)[nH]1,28.1% (inactive)
17,Cc1noc(C)c1S(=O)(=O)N1CCC(C(=O)N2CCC(N3CCCCC3)CC2)CC1,22.1% (inactive)
18,CCCCNC(=O)Nc1nnc(-c2ccc(Cl)cc2)o1,44.9% (inactive)
19,CCc1ccc(OCC(=O)Nc2ccc(CN3CCCCC3)cc2)cc1,48.2% (inactive)
20,O=C(C[n+]1ccc(C(=O)N/N=C/c2ccc(OCc3ccccc3)cc2)cc1)c1ccccc1,58.6% (active)
21,C=C(C(=O)c1ccccc1)C(C)C(=C)C(=O)c1ccccc1,59.5% (active)
22,CC(C)(C)C1=CC(=O)C(=O)C(C(C)(C)C)=C1,20% (inactive)
23,O=[N+]([O-])c1ccc(-n2nnnc2-c2ccccc2)cc1,0.15% (inactive)
